Reference: PubChem BioAssay

The molecules below were run on Sonic hedgehog protein (Shh) (assay: Sonic hedgehog microarray binding compounds – biochemical, small-molecule microarray, 635/667 nm fluorescence, primary screen (AID 1151;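 note: Shh protein binding to compounds spotted on small-molecule microarray slides; score combines spot fluorescence intensity with signal-to-noise across triplicate slides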)). Details: 635 nm fluorescence, higher = more signal.

Row | SMILES | composite z-score
1 | COc1cc(CO)cc(I)c1O[C@H]1C=C(C(=O)NCCO)C[C@@H](N(CC2CCCCC2)C(=O)c2cc3ccccc3oc2=O)[C@@H]1O | 0.568
2 | C=C(CCCC)/C(=C/C[C@@H](OC(=O)c1ccncc1)c1cccc(OCCO)c1)c1cc(C(=O)OC)ccc1OC | 1.47
3 | C=CCC(OC(C)=O)[C@@H]1[C@@H](N(Cc2ccc(-c3ccccc3)cc2)C(=O)c2ccc(-c3ccccc3)cc2)c2cc(OCCCO)ccc2N1C(=O)Cc1ccc(OC)cc1 (stereo partly specified) | 0.346
4 | CC(=O)NCCCC[C@@H]1NC(=O)[C@H]2C[C@@H](C(=O)NCCCCCCN(C)C)[C@@H](c3ccc(O)cc3)N2C1=O | 1.79
5 | Cc1ccc(S[C@]2(C(=O)NC(C)C)CC(=O)N(C3Cc4ccccc4C3)[C@@H]2c2ccc(CO)cc2)cc1 | 1.67
6 | Cc1ccc(N2C(=O)c3ccccc3[C@](C)(C(=O)NCC(C)C)[C@@H]2c2ccc(CO)cc2)nc1 | -0.656
7 | [N-]=[N+]=NCc1ccccc1C[C@]1(C(=O)N2CCCCC2)N=C(c2ccc(OCCCO)cc2)O[C@H]1c1ccccc1CN=[N+]=[N-] | -0.0292
8 | C=C(CCCC)/C(=C/C[C@H](OC(=O)c1ccncc1)c1cccc(OCCO)c1)c1cc(C(=O)OC)ccc1OC | 1.61
9 | O=C(CS)NCCCCCCNC(=O)[C@@H]1C[C@@H]2C(=O)N[C@@H](Cc3ccccc3)C(=O)N2[C@@H]1c1ccc(O)cc1 | 1.86
10 | C=C(CCCC)C(=O)CC[C@@H](OC(=O)c1cccnc1)c1cccc(OCCO)c1 | 1.17
11 | COc1ccc([C@H]2C[C@H]3C(Br)=C[C@]2(OC)C(=O)[C@]32CO2)cc1 | -0.038
